Data from PubChem BioAssay.
The source made the active and inactive calls.

Legend:
[1] = test system: Plasmodium falciparum Sir2 (PF13_0152, Sir2A); assay: Plasmodium falciparum Sir2A binding compounds – biochemical, small-molecule microarray, 635 nm fluorescence, primary screen (AID 1098); settings: fluorescence 635 nm, higher = more signal;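 also: score merges spot fluorescence intensity with its signal-to-noise ratio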
[2] = probe aDKK1 binding to arrayed compounds – biochemical, biotinylated probe, 635/667 nm fluorescence, primary screen (AID 1099); settings: small-molecule microarray, higher = more signal;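 also: score merges 667nm spot fluorescence with signal to noise across triplicate slides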
[3] = probe aCHRDL2 binding to arrayed compounds – biochemical, biotinylated probe, 635/667 nm fluorescence, primary screen (AID 1100); settings: small-molecule microarray, higher = more signal
[4] = change in splice reporter luminescence, either direction, cell-based, HEK293, spliceosome inhibition project, primary screen (AID 1101); settings: HEK293 splicing luciferase reporter, 24 h, higher = more signal, called active from +8 up or from −8 down;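 also: HEK293 cells carrying a splicing-competent luciferase reporter gene; test concentration not given here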
[5] = target: Fibroblast growth factor 10 (Homo sapiens) (UniProt O15520); assay: compounds binding fibroblast growth factor 10 – biochemical, small-molecule microarray, 635 nm fluorescence, primary screen (AID 1102); settings: FGF10 binding, fluorescence 635 nm, higher = more signal
Sequence of Fibroblast growth factor 10 (Homo sapiens) (O15520 whole entry, looked up): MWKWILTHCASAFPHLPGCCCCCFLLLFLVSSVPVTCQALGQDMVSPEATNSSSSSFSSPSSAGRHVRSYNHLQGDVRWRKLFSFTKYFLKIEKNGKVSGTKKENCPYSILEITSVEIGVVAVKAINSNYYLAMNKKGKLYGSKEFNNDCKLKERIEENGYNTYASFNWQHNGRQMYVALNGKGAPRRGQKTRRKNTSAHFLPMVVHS

[6] = test system: glycogen synthase kinase-3 (GSK3A per assay name; protocol says GSK3B); assay: compounds binding glycogen synthase kinase-3 – biochemical, small-molecule microarray, 635 nm fluorescence, GSK3A, primary screen (AID 1103); settings: fluorescence 635 nm, higher = more signal; also: the record names both GSK3A and GSK3B
[7] = target: Epidermal growth factor receptor (Homo sapiens) (UniProt P00533); assay: compounds binding epidermal growth factor receptor – biochemical, small-molecule microarray, 635 nm fluorescence, primary screen (AID 1104); settings: EGFR binding, higher = more signal;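 also: score merges 667 nm emission intensity with spot signal to noise over triplicate slides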
Sequence of Epidermal growth factor receptor (Homo sapiens) (P00533 whole entry, looked up): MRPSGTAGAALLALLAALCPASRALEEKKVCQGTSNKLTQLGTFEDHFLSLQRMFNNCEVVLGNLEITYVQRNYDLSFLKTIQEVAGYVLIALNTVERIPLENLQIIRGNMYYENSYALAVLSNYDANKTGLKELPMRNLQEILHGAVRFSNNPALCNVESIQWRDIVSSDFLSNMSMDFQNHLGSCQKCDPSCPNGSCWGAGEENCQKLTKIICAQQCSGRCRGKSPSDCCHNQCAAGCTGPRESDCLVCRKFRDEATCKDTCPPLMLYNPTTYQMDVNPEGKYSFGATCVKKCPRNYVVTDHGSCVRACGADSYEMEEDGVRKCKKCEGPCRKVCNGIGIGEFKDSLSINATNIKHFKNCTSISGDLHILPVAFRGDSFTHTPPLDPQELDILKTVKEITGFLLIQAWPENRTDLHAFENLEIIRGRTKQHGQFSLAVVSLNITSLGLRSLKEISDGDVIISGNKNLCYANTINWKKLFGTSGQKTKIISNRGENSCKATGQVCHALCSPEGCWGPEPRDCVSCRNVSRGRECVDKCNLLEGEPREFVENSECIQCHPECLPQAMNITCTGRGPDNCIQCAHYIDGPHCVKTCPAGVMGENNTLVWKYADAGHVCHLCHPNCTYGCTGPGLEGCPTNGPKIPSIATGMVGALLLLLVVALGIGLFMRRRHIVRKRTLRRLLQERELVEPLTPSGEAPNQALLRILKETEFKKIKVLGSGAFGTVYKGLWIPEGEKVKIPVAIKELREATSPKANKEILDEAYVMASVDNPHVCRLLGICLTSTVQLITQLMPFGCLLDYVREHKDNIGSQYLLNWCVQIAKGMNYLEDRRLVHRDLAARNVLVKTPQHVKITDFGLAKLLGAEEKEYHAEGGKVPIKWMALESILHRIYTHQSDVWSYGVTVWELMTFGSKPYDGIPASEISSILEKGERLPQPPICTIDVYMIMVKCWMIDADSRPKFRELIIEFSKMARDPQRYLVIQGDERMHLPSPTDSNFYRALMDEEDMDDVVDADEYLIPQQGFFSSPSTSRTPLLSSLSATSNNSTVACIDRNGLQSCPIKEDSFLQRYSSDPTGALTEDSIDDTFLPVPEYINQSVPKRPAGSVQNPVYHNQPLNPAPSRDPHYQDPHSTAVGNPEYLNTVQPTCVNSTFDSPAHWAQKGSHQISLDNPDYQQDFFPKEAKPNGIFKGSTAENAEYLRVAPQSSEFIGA

[8] = target: Follistatin-related protein 3 (Homo sapiens) (UniProt O95633); assay: compounds binding follistatin-related protein 3 – biochemical, small-molecule microarray, 635 nm fluorescence, primary screen (AID 1105); settings: FSTL3 binding, higher = more signal;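 also: score merges emission near 667 nm and signal to noise per printed spot across three slides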
Sequence of Follistatin-related protein 3 (Homo sapiens) (O95633 whole entry, looked up): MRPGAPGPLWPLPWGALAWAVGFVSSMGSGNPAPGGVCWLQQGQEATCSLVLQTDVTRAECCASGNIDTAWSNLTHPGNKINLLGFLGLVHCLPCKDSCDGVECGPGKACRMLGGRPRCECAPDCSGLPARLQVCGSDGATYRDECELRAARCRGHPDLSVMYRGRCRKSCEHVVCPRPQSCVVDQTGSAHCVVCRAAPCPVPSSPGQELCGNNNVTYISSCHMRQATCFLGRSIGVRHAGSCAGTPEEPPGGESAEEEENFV

[9] = target: Dickkopf-related protein 1 (Homo sapiens) (UniProt O94907); assay: small molecules binding DKK1 protein – biochemical, small-molecule microarray, 635 nm fluorescence scan, primary screen (AID 1106); settings: higher = more signal;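 also: score merges emission near 667 nm with signal to noise over three replicate slides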
Sequence of Dickkopf-related protein 1 (Homo sapiens) (O94907 whole entry, looked up): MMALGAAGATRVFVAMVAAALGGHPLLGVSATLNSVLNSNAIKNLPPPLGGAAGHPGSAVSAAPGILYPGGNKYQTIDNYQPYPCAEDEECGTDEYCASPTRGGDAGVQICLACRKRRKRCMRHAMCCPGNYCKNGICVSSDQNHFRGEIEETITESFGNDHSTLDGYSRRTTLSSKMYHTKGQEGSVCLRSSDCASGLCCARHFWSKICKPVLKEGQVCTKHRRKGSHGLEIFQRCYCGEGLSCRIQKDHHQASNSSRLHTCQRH

[10] = test system: Inhibin beta A chain (activin A); assay: small molecules binding activin A – biochemical, small-molecule microarray, 635 nm fluorescence scan, primary screen (AID 1107); settings: INHBA, higher = more signal;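 also: mouse activin A protein probed at 4.33 µg/mL on printed slides; score merges bound-protein fluorescence near 667 nm with spot signal-to-noise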
[11] = test system: Human papillomavirus type 1a protein E7 (residues 44-93); assay: small molecules binding HPV E7 44-93 – biochemical, small-molecule microarray, residues 44-93, 635 nm fluorescence, primary screen (AID 1108); settings: fluorescence 635 nm, higher = more signal;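 also: E7 fragment applied at 1 µg/mL in TBST for 1 h at 4 C; score combines spot fluorescence with its signal to noise ratio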
[12] = hepatitis C replication reporter changes, two-sided – Huh7 cells, luciferase reporter, HCV replication inhibitor project, primary screen (AID 1109); settings: Huh7 HCV replicon luciferase reporter, 48 h; higher = more signal;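 also: huh7 hepatoma cells harbouring a luciferase neomycin HCV replicon reporter; luciferase luminescence as measure of HCV replicon replication; test concentration not given here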
[13] = target: Left-right determination factor 2 (Homo sapiens) (UniProt O00292); assay: small molecules binding LEFTY2 protein – biochemical, small-molecule microarray, 635 nm fluorescence scan, primary screen (AID 1110); settings: higher = more signal
Sequence of Left-right determination factor 2 (Homo sapiens) (O00292 whole entry, looked up): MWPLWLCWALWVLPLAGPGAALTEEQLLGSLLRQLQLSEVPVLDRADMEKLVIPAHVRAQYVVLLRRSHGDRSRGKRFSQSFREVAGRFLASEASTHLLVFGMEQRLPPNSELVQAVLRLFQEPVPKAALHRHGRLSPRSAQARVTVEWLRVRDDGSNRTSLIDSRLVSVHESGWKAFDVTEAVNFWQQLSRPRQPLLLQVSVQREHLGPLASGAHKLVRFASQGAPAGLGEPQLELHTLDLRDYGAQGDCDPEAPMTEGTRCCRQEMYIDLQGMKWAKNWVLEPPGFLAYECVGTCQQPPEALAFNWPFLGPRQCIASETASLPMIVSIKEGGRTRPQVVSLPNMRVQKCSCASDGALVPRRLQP

[14] = target: Calmodulin-1 (Homo sapiens) (UniProt P0DP23); assay: small molecules binding calmodulin-1 with EGTA – biochemical, small-molecule microarray, Cy5-labelled CALM1, profiling panel (AID 1111); settings: Cy5-CALM1 binding fluorescence, higher = more signal;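 also: labelled calmodulin applied in Tris saline Tween buffer holding calcium plus EGTA and DTT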
[15] = target: Calmodulin-1 (Homo sapiens) (UniProt P0DP23); assay: small molecules binding Ca-loaded calmodulin-1 – biochemical, small-molecule microarray, Cy5-labelled CALM1, plus calcium, artefact control for SMM control-protein annotation, profiling panel (AID 1112); settings: Cy5-CALM1 binding fluorescence, higher = more signal;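 also: score merges spot fluorescence with signal to noise from triplicate slides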
[16] = probe aWnt5a binding to arrayed compounds – biochemical, biotinylated probe, 635/667 nm fluorescence, primary screen (AID 1113); settings: small-molecule microarray, higher = more signal;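 also: score merges 667 nm fluorescence intensity with signal-to-noise per printed feature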
[17] = probe aShh binding to arrayed compounds – biochemical, biotinylated probe, 635/667 nm fluorescence, primary screen (AID 1114); settings: small-molecule microarray, higher = more signal;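 also: probe is biotin-labelled aShh protein from a stem cell growth factor screen; measures binding of labelled protein to compounds printed on the slide; score merges feature fluorescence at 667 nm with signal-to-noise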
[18] = probe aNog binding to arrayed compounds – biochemical, biotinylated probe, 635/667 nm fluorescence, primary screen (AID 1115); settings: small-molecule microarray, higher = more signal;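 also: probe is biotinylated aNog protein used at 0.15 µg/mL for 1 h at 4 C; z-score combines 667 nm fluorescence of each spot with its signal to noise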
[19] = target: Torsin-1A-interacting protein 1 (Homo sapiens) (UniProt Q5JTV8); assay: compound microarray binding of lysate hLAP1 – cell lysate, small-molecule microarray, COS7 lysate, 635/667 nm fluorescence, primary screen (AID 1116); settings: 635 nm fluorescence, higher = more signal
Sequence of Torsin-1A-interacting protein 1 (Homo sapiens) (Q5JTV8 whole entry, looked up): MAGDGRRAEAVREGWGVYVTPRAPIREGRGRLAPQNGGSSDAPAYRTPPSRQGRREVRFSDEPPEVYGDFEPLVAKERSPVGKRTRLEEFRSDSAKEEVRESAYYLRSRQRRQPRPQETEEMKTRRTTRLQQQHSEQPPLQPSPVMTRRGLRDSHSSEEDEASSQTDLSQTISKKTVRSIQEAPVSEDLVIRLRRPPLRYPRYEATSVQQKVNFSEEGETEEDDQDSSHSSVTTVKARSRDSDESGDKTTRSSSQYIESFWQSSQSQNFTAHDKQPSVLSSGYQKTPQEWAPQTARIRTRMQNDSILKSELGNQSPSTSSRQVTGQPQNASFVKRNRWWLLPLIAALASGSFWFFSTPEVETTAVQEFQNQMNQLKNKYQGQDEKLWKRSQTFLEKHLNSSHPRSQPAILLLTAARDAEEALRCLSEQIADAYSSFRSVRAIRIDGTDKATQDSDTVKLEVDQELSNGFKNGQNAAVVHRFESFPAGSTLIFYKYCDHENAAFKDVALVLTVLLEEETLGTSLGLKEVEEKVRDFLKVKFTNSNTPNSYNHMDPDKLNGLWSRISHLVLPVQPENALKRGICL

[20] = target: Alpha-bungarotoxin (Bungarus multicinctus) (UniProt P60615); assay: compounds binding labelled alpha-BTX control protein – biochemical, small-molecule microarray, Alexa647 label, 635/667 nm fluorescence, artefact control for SMM control protein annotation, profiling panel (AID 1117); settings: alpha-BTX-A647 binding fluorescence, higher = more signal
Sequence of Alpha-bungarotoxin (Bungarus multicinctus) (P60615 whole entry, looked up): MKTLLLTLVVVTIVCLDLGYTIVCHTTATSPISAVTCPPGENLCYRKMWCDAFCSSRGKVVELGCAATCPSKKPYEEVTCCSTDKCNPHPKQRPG

Row | SMILES | composite z-score [1] | composite z-score [2] | composite z-score [3] | z-score [4] | composite z-score [5] | composite z-score [6] | composite z-score [7] | composite z-score [8] | composite z-score [9] | composite z-score [10] | composite z-score [11] | z-score [12] | composite z-score [13] | composite z-score [14] | composite z-score [15] | composite z-score [16] | composite z-score [17] | composite z-score [18] | composite z-score [19] | composite z-score [20]
1 | COc1ccc(O[C@@H]2[C@H](O)CO[C@H]2C=Cc2ccccc2)cc1 | 0.1 | -0.274 | -0.379 | -0.878 (inactive) | 0.0279 | -0.0395 | -0.033 | -0.267 | -0.275 | 0.799 | -0.206 | 0.388 | -0.547 | -0.248 | -0.246 | -0.0685 | -0.283 | 0.0308 | -0.395 | -0.527
2 | CC(C)CON=C1C[C@@H](O)[C@@H](O)[C@@H]2[C@@H]3C(=O)N(C[C@@H]4CCCO4)C(=O)[C@@H]3CC[C@@H]12 | 0.0599 | 0.52 | 0.0562 | 0.926 (inactive) | -0.231 | -0.622 | -0.151 | -0.336 | -0.554 | -0.148 | 0.267 | 0.444 | 0.0128 | -0.333 | 0.0901 | -0.173 | -0.123 | -0.103 | -0.419 | 0.678
3 | O=C1CCCC(C2=CCCCC2=O)C1 (stereo not given) | -0.153 | -0.356 | -0.766 | 0.378 (inactive) | 0.466 | 0.555 | 0.612 | 0.668 | 0.923 | 1.5 | -0.281 | -0.293 | 0.524 | -0.732 | -1.38 | -0.0548 | 0.116 | -0.14 | 0.086 | -0.19
4 | COc1cccc([C@H]2Oc3ccc(OC)cc3C(=NO[C@@H](C)c3cn([C@H](CO)Cc4ccccc4)nn3)[C@@H]2O)c1 | 0.482 | -0.268 | -0.303 | -0.0241 (inactive) | 0.167 | -0.58 | -0.0558 | -0.201 | 0.113 | 0.176 | -0.429 | -0.727 | -0.36 | 0.465 | -0.0011 | -0.0836 | 0.0121 | 0.0918 | -0.0881 | -0.417
5 | COC(=O)CC=C[C@@H](C)[C@@H](C=NOCC[C@@H]1C=C[C@H](OC(C)=O)[C@@H](COC(C)=O)O1)OC | 0.381 | -0.0928 | -0.546 | 1.21 (inactive) | 0.933 | 0.328 | 0.498 | 0.651 | 0.556 | -0.3 | 0.107 | -0.488 | 0.589 | -1 | -1.78 | -0.0346 | 0.284 | -0.205 | 0.473 | -0.484
6 | COc1ccc(O[C@H]2C=C[C@@H](c3ccccc3)O[C@@H]2COC(=O)CCC(C)=NOC(C)CN2CCCc3nc(C)c(C)cc32)cc1 (stereo not given in full) | 0.817 | -0.176 | -0.433 | 0.063 (inactive) | 0.753 | 1.03 | 0.517 | 0.889 | 0.524 | 0.465 | 1.31 | -1.81 | 0.646 | 0.0727 | -0.384 | -0.124 | 0.0278 | 0.109 | 0.4 | 0.463
7 | CO[C@@H]1COC(=O)[C@@H]2CCCN2C(=O)[C@@H](C)COC(=O)CC=C[C@H]1C | 0.13 | -0.552 | -0.522 | -0.203 (inactive) | 0.959 | 1.28 | 0.598 | 0.993 | 1.12 | -0.282 | 1.04 | -0.913 | 0.861 | -0.149 | -0.439 | -0.147 | 0.284 | 0.0453 | 0.378 | 0.234
8 | Cn1c(=O)n2n(c1=O)[C@H]1[C@H](O)[C@@H]3O[C@@H]3C(=O)[C@H]1CC2 | 0.269 | -0.0838 | -0.512 | -0.515 (inactive) | 0.946 | 0.778 | 0.531 | 0.534 | 0.408 | 0.0134 | 0.625 | 0.101 | 0.486 | -0.144 | -0.502 | -0.104 | -0.0146 | -0.234 | 0.663 | -0.541
9 | CON=C[C@@H](C)[C@H](OCc1ccccc1)C(C)C | -0.187 | -0.152 | -0.225 | -0.829 (inactive) | 0.0578 | -0.594 | 0.327 | 0.122 | 0.312 | 0.216 | -0.933 | -0.131 | 0.418 | -0.442 | -0.418 | -0.0882 | -0.419 | -0.204 | 1.15 | -0.11
10 | CCOC(=O)[C@H](Cc1ccccc1)NC(=O)CCC1CC(OC(=O)NCc2ccc3c(c2)OCO3)CC2(CCCC(COC(=O)NCCc3ccccc3OC)O2)O1 (stereo not given in full) | 0.604 | -0.0864 | -0.465 | 0.222 (inactive) | 0.977 | 1.23 | 0.539 | 1.35 | 0.759 | 0.0493 | 1.39 | -1.11 | 0.816 | 0.627 | 0.157 | -0.0944 | -0.0471 | -0.0125 | 0.775 | 1.11
11 | CC1O[C@H]2C3=C(C(=O)[C@@H]4O[C@@H]4[C@H]3O)[C@@H]1C1[C@@H](C)OC=C3[C@H](O)C4O[C@@H]4C(=NOCc4ccccc4)[C@]312 (stereo not given in full) | 0.0395 | -0.129 | -0.326 | -0.469 (inactive) | 0.0791 | -0.14 | 0.191 | -0.3 | 0.155 | 0.121 | -0.768 | -3.71 | 0.18 | -0.472 | -0.177 | -0.0519 | 0.225 | -0.347 | -0.192 | -0.725
12 | COC(=O)[C@H](C)NC(=O)CCC1CC(OC(=O)NCc2ccc3c(c2)OCO3)CC2(CCCC(COC(=O)NCC(c3ccccc3)c3ccccc3)O2)O1 (stereo not given in full) | 0.848 | -0.33 | -0.845 | -0.845 (inactive) | 1.33 | 0.653 | 0.651 | 1.2 | 0.766 | -0.473 | 1.42 | 0.327 | 0.739 | 0.869 | -0.663 | -0.0037 | -0.229 | -0.11 | 0.587 | 1.04
